# Several values for one entry are separate records, joined by “and”; a condition that tells them apart may be missing. Equal values may be shown once. Records with an inconclusive call do not appear. Activity calls are given as the source filed them. The call rests on the fitted dose curve; in most records, active means well fitted curve in the direction sought with a large enough effect; inconclusive means small, poorly fitted or top-dose-only effect, or another doubt; inactive means no such curve, though single readings can be large; an effect the other way counts as inactive or inconclusive.
# Tests used:
# [1] = Viability qHTS for spleen associated tyrosine kinase inhibitor (SYKi) drug resistant MV4-11 cells (AID 1963824); further: nearly all actives have a fitted effect of over 35% in size
# Summary of the method: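 SYK-inhibitor-resistant MV4-11 AML cells were seeded at 500 per well onto compound and cultured 72 hours (37 °C, 5% CO2). CellTiter-Glo was then added, and after 10 min at room temperature, luminescence gave viability.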
# [2] = Quantitative highthroughput screen to assess conditional lethalithy of NOMO1 cells grown in RPMI1640 with untreated serum (RPMI+s) (AID 1963876); further: nearly all actives have a fitted effect of over 35% in size
# Summary of the method: (§1)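 Each medium arm—HPLM with 10% dialyzed FBS, or RPMI1640 with 5 mM glucose and 10% untreated or dialyzed FBS—was screened against an 11-point, 3-fold compound titration for 48 h at 37 °C, with CellTiter-Glo luminescence as endpoint.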
# [3] = Quantitative highthroughput screen to assess conditional lethalithy of P12 Ichikawa cells grown in RPMI1640 with dialyzed fetal bovine serum (RPMI+ds) (AID 1963880); details: Potency: P12-Ichikawa viability; further: nearly all actives have a fitted effect of over 35% in size
# Summary of the method: as §1
# [4] = Quantitative highthroughput screen to assess conditional lethalithy of SEM cells grown in Human Plasma-Like Medium with dialyzed fetal bovine serum (HPLM+ds) (AID 1963882); further: nearly all actives have a fitted effect of over 35% in size
# Summary of the method: as §1
# [5] = Quantitative highthroughput screen to assess conditional lethalithy of SEM cells grown in RPMI1640 with dialyzed fetal bovine serum (RPMI+ds) (AID 1963884); further: nearly all actives have a fitted effect of over 35% in size
# Summary of the method: as §1
# [6] = Cellular viability qHTS for adrenocortical cancer (ACC) cell line SW-13 (AID 1963989); details: SW-13 ACC cells viability, CellTiter-Glo, 48 h; activity (max response): active compounds read low; further: nearly all actives have a fitted effect of over 65% in size
# Summary of the method: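 Viability was read as CellTiter-Glo luminescence after 48 h compound treatment (up to 46 uM final) of SW-13 cells grown serum-free; titration curves were fit with a four-parameter logistic model to give IC50 and efficacy.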
# [7] = Quantitative highthroughput screen to assess conditional lethalithy of P12 Ichikawa cells grown in Human Plasma-Like Medium with dialyzed fetal bovine serum (HPLM+ds) (AID 1963879); details: Potency: viability; further: nearly all actives have a fitted effect of over 35% in size
# Summary of the method: as §1
# [8] = Quantitative highthroughput screen to assess conditional lethalithy of P12 Ichikawa cells grown in RPMI1640 with untreated serum (RPMI+s) (AID 1963881); details: Potency: viability; further: nearly all actives have a fitted effect of over 35% in size
# Summary of the method: as §1
# [9] = Quantitative highthroughput screen to assess conditional lethalithy of NOMO1 cells grown in RPMI1640 with dialyzed fetal bovine serum (RPMI+ds) (AID 1963877); further: nearly all actives have a fitted effect of over 30% in size
# Summary of the method: as §1
# [10] = Quantitative highthroughput screen to assess conditional lethalithy of NOMO1 cells grown in Human Plasma-Like Medium with dialyzed fetal bovine serum (HPLM+ds) (AID 1963878); further: nearly all actives have a fitted effect of over 35% in size
# Summary of the method: as §1
# Potency means the concentration at half of the fitted maximal effect.
smiles,measurement,setting,value
CC12CCC3C(CCC4(O)CC(O)CCC34C=O)C1(O)CCC2C1=CC(=O)OC1 (centres undefined),Potency,[1],0.231 µM (active)
CC1=CC2/C=C(\C)CCC(O)C3OC(C)(C)OC3CC(=O)OC23C(=O)NC(CC(C)C)C3C1C (centres undefined),Potency,[1],12.6 µM (active)
COC(=O)CC1CC2(C(=O)c3c(O)cccc3C2(O)C(=O)OC)C(C)O1 (centres undefined),Potency,[1],16.1 µM (active)
CC(=O)C1CCC2C3CCC4C[C@@H](O)CCC4(C)C3CCC12C (some centres undefined),Potency,[1],14.6 µM (active)
Cc1[nH]nc2ccc(-c3cncc(OC[C@@H](N)Cc4c[nH]c5ccccc45)c3)cc12,Potency,[1],65.1 nM (active) and 105 nM (active)
same,Potency,[2],1.18 µM (active)
same,Potency,[3],1.05 µM (active)
same,Potency,[4],0.187 µM (active)
same,Potency,[5],0.418 µM (active)
same,Potency,[6],0.708 µM (active)
COc1ccc(C(=O)c2c(C)n(CCN3CCOCC3)c3cc(I)ccc23)cc1,Potency,[1],10.5 µM (active)
same,Potency,[2],0.935 µM (active)
same,Potency,[7],4.18 µM (active)
same,Potency,[8],4.18 µM (active)
same,Potency,[4],20.9 µM (active)
same,Potency,[6],31.6 µM (active)
CC(=O)OC[C@]12C[C@H](OC(=O)CC(C)C)C(C)=C[C@H]1O[C@@H]1[C@H](O)[C@@H](O)[C@@]2(C)[C@]12CO2,Potency,[1],0.0089 µM (active)
COc1cc(C(=O)N2CC[C@@H](O)[C@@H](N)C2)cc2nc(-c3cc4ccccc4n3CC3CC3)n(C)c12,Potency,[1],9.34 µM (active)
same,Potency,[9],1.17 µM (active)
same,Potency,[10],0.234 µM (active)
same,Potency,[8],1.05 µM (active)
same,Potency,[4],1.32 µM (active)
same,Potency,[5],0.831 µM (active)
CC(=O)OC[C@]12C[C@H](O)C(C)=C[C@H]1O[C@@H]1[C@H](O)[C@@H](O)[C@@]2(C)[C@]12CO2,Potency,[1],0.805 µM (active)
